From PubChem BioAssay (NCATS)
Records with an inconclusive call do not appear. Calls of active or inactive are those of the source. Calls come from the whole dose curve; as a rule, active = well fitted curve in the direction sought with a large enough effect; inconclusive = small, poorly fitted or top-dose-only effect, or another doubt; inactive = no such curve, though single readings can be large; an effect the other way counts as inactive or inconclusive.

Columns and labels:
[1] = qHTS of pediatric cancer cell lines to identify multiple opportunities for drug repurposing: Primary screen for LAN-5 cells (AID 1347100);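 note: plate controls were DMSO neutral control for no effect and bortezomib positive control for full effect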
In short: (§1)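 Cells (500-1,000/well) rested 5 h, then received compounds for 48 h; metabolically active cells were measured by CellTiter-Glo luminescence. Final concentrations spanned up to 46 µM (MIPE, 11-point) or 0.59 nM-46 µM (NPC, 8-point) in primary screens, 11-point in follow-ups.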

[2] = qHTS of pediatric cancer cell lines to identify multiple opportunities for drug repurposing: Primary screen for BT-12 cells (AID 1347101);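 note: plate controls were DMSO for no effect and bortezomib positive control for full effect; nearly all actives have a fitted effect of over 25% in size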
In short: as §1

[3] = qHTS of pediatric cancer cell lines to identify multiple opportunities for drug repurposing: Primary screen for Rh18 cells (AID 1347102); note: % is set by controls: 0 for no effect and ±100 for the full control effect; nearly all actives have a fitted effect of over 65% in size
In short: as §1

[4] = qHTS of pediatric cancer cell lines to identify multiple opportunities for drug repurposing: Primary screen for OHS-50 cells (AID 1347103);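 note: plate controls were DMSO neutral control for no effect and bortezomib positive control for full effect; nearly all actives have a fitted effect of over 40% in size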
In short: as §1

[5] = qHTS of pediatric cancer cell lines to identify multiple opportunities for drug repurposing: Primary screen for RD cells (AID 1347104);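 note: plate controls were DMSO for no effect and bortezomib for full effect; nearly all actives have a fitted effect of over 55% in size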
In short: (§2)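 Cells seeded at 500-1,000 cells/well in growth media, rested 5 hours at 37 degrees C, 5% CO2, then dosed; MIPE compounds at 11-point (from 0.78 nM) and NPC at 8-point (from 0.59 nM) final concentrations. Viability by CellTiter-Glo luminescence after 48 hours.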

[6] = qHTS of pediatric cancer cell lines to identify multiple opportunities for drug repurposing: Primary screen for MG 63 (6-TG R) cells (AID 1347105); note: % is set by controls: 0 for no effect and ±100 for the full control effect; nearly all actives have a fitted effect of over 50% in size
In short: as §2

[7] = qHTS of pediatric cancer cell lines to identify multiple opportunities for drug repurposing: Primary screen for Rh30 cells (AID 1347107); note: series mostly up to about 46 µM; % is set by controls: 0 for no effect and ±100 for the full control effect; nearly all actives have a fitted effect of over 75% in size
In short: as §1

[8] = qHTS of pediatric cancer cell lines to identify multiple opportunities for drug repurposing: Primary screen for Rh41 cells (AID 1347108);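 note: series mostly up to about 46 µM; luminescence drop marks cytotoxic hits; nearly all actives have a fitted effect of over 70% in size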
In short: as §2

[9] = qHTS of pediatric cancer cell lines to identify multiple opportunities for drug repurposing: Primary screen for control Hh wild type fibroblast cells (AID 1347106);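 note: series mostly up to about 46 µM; % is set by controls: 0 for no effect and ±100 for the full control effect; a drop in luminescence marks cytotoxicity and a rise apparent proliferation; nearly all actives have a fitted effect of over 55% in size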
In short: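 Cells (500-1,000/well) in growth media were settled 5 h at 37 degrees C, then given compounds for 48 h. Viability was read as CellTiter-Glo luminescence. Primary runs used MIPE at 11 points (0.78 nM-46 µM) and NPC at 8 points (0.59 nM-46 µM); follow-ups used 11 points.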

OCC(CO)N[C@H]1C[C@](O)(CO)[C@@H](O)[C@H](O)[C@H]1O
inactive: Potency [1] | Potency [2] | Potency [3] | Potency [4] | Potency [5] | Potency [6] | outcome [7] | Potency [8]

Nc1ccc(S(=O)(=O)Nc2ccccc2)cc1
inactive: Potency [1] | Potency [2] | Potency [3] | Potency [4] | Potency [5] | Potency [6] | outcome [7] | Potency [8]

CN(N=O)C(=O)N[C@@H]1[C@@H](O)[C@H](O)[C@@H](CO)O[C@@H]1O
inactive: Potency [1] | Potency [2] | Potency [3] | Potency [4] | Potency [5] | Potency [6] | outcome [7] | Potency [8]

O=C(O)c1ccccn1
inactive: Potency [1] | Potency [2] | Potency [3] | Potency [4] | Potency [5] | Potency [6] | outcome [7] | Potency [8]

O=S(=O)(O)c1cc(I)c(O)c2ncccc12
inactive: Potency [1] | Potency [2] | Potency [3] | Potency [4] | Potency [5] | Potency [6] | outcome [7] | Potency [8]

CN(C)CCOC(C)(c1ccccc1)c1ccccn1 (configuration not stated)
inactive: Potency [1] | Potency [2] | Potency [3] | Potency [4] | Potency [5] | Potency [6] | outcome [7] | Potency [8]

CC12CCC(CC1)C(C)(C)O2
inactive: Potency [1] | Potency [2] | Potency [3] | Potency [4] | Potency [5] | outcome [9] | outcome [7] | Potency [8]

C=Cc1c(C)c2cc3[nH]c(cc4nc(cc5nc(cc1[nH]2)C(C)=C5CCC(=O)O)C(CCC(=O)O)=C4C)c(C)c3C=C
inactive: Potency [1] | Potency [2] | Potency [3] | Potency [4] | Potency [5] | Potency [6] | outcome [7] | Potency [8]

CCCCCCCCCCCCCCCCCCOCC(O)CO (configuration not stated)
inactive: Potency [1] | Potency [2] | Potency [3] | Potency [4] | Potency [5] | Potency [6] | outcome [7] | Potency [8]

O=C1NC(=O)[C@@]2(CCOc3ccc(F)cc32)N1
inactive: Potency [1] | Potency [2] | Potency [3] | Potency [4] | Potency [5] | Potency [6] | outcome [7] | Potency [8]

NC(=O)NNc1ccccc1
inactive: Potency [1] | Potency [2] | Potency [3] | Potency [4] | Potency [5] | outcome [9] | outcome [7] | Potency [8]

NC(=O)NC(=O)Cc1ccccc1
inactive: Potency [1] | Potency [2] | Potency [3] | Potency [4] | Potency [5] | Potency [6] | outcome [7] | Potency [8]

COC(=O)[C@H]1[C@H]2C[C@@H]3c4[nH]c5cc(OC)ccc5c4CCN3C[C@H]2C[C@@H](OC(=O)COc2ccc(OC)cc2)[C@@H]1OC
inactive: Potency [1] | Potency [2] | Potency [3] | Potency [4] | Potency [5] | outcome [9] | outcome [7] | Potency [8]

Cc1cc(CC(=O)O)n(C)c1C(=O)c1ccc(Cl)cc1
inactive: Potency [1] | Potency [2] | Potency [3] | Potency [4] | Potency [5] | outcome [9] | outcome [7] | Potency [8]

O=c1cc(CO)occ1O
inactive: Potency [1] | Potency [2] | Potency [3] | Potency [4] | Potency [5] | outcome [9] | outcome [7] | Potency [8]

N[C@@H](CSSC[C@H](N)C(=O)O)C(=O)O
inactive: activity change, negative = cytotoxic [1] 6.24% [at 0.597 µM] | activity change, negative = cytotoxic [2] 5.67% [at 0.745 µM] | activity change, negative = cytotoxic [3] 0.304% [at 0.597 µM] | activity change, negative = cytotoxic [4] 6.93% [at 0.73 µM] | activity change, negative = cytotoxic [5] 5.61% [at 0.597 µM] | activity change, negative = cytotoxic [6] 0.733% [at 0.597 µM] | activity change, negative = cytotoxic [7] 12% [at 0.597 µM] | activity change, negative = cytotoxic [8] 8.25% [at 0.597 µM]

c1ccc(CN(CC2=NCCN2)c2ccccc2)cc1
inactive: Potency [1] | Potency [2] | Potency [3] | Potency [4] | outcome [9] | outcome [7] | Potency [8]

CN(C)CCCO[C@@H]1[C@H]2OC(C)(C)O[C@H]2O[C@@H]1C(O)CO (some centres not stated)
inactive: Potency [1] | Potency [2] | Potency [3] | Potency [4] | Potency [5] | outcome [7] | Potency [8]
